Test results: PubChem BioAssay AID1259422 (The Scripps Research Institute Molecular Screening Center, 2018)
Out of some 640,000 compounds screened, about 9,300 (1.5%) were called active. For the sample, actives were picked, then their nearest neighbours and some compounds at random. Values without a mark were called inactive. No stated cut-off is given here; in the data, active means inhibition above about 32%; inactive means the rest.

Experiment: TEAD-YAP interaction inhibition, primary screen, TEAD-YAP interaction inhibitor project, luminescence, HEK-TIYL cells (AID 1259422);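 further: 0% = median of test compound wells and 100% = reference inhibitor wells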
Details: TEAD-Gal4/YAP UAS-luciferase luminescence, at 9.12 µM, active compounds read high

Row | Structure (SMILES) | inhibition
1 | Cn1nc(CC(=O)Nc2ccc(F)c(F)c2)c2ccccc2c1=O | 46.9% (active)
2 | Cc1cccc(NC(=O)c2sc3nc4c(cc3c2N)CCC4)c1C | 36.1% (active)
3 | Cc1cccc(N2CCN(C(=O)c3cccc(N4C(=O)C(C)CS4(=O)=O)c3)CC2)c1 (centres undefined) | -2.6%
4 | CCCNc1cc(CC)nc2c3c(C)cc(C)nc3nn12 | -5.94%
5 | COc1cc(Nc2nc(NCc3cccnc3)nc3c2ncn3-c2ccsc2)cc(OC)c1OC | 0.91%
6 | CC1=NN(c2ccccc2)C(=O)C1Cl (centres undefined) | 17%
7 | CCC(CC)NS(=O)(=O)c1ccccc1[N+](=O)[O-] | 12.2%
8 | Cc1nc2c3ccccc3n3c(CCCC(=O)NCc4cccnc4)nnc3n2n1 | -0.28%
9 | CCCCC(=O)NC(c1ccco1)c1ccc2cccnc2c1O (centres undefined) | 26.7%
10 | C=CC(=O)Nc1ccc(OC)cc1OC | 43.2% (active)
11 | COC(=O)CCCC(=O)N1CCOCCOCCN(C(=O)CCCC(=O)OC)CCOCCOCC1 | 7.88%
12 | COC(=O)CNc1nc(Cl)nc(Nc2ccc(I)cc2C)n1 | -1.03%
13 | O=C1CCC(=O)N1CC(=O)N(Cc1ccccn1)c1nc2ccccc2s1 | 18.1%
14 | CCc1cc2c(C)cc(=O)oc2cc1OCC(=O)NCc1ccco1 | 42.8% (active)
15 | O=C(Cn1cnc2ccccc21)N/N=C/c1ccc(Cl)c(Cl)c1 | 1.91%
16 | COC(=O)C1=C(C)NC2=C(C(=O)CC(c3ccccc3)C2)C1c1ccc(C)cc1 (centres undefined) | 2.81%
17 | CCC(C)N1C(=O)C2C(C(=O)Nc3ccc(F)c(Cl)c3)C3C=CC2(O3)C1C(=O)NC1CCCC(C)C1C (centres undefined) | -20.7%
18 | COc1cccc(-c2nn3c(=O)c4ccccc4nc3n2N)c1 | 34.2% (active)
19 | CCC(Sc1nc(Nc2ccc(F)c(F)c2)c2ccccc2n1)C(=O)Nc1ccc2c(c1)OCO2 (centres undefined) | 6.11%
20 | Cc1ncn(-c2ccc(Nc3ncc4cccc(-c5ccc6scnc6c5)c4n3)cc2)n1 | 3.89%
21 | COc1ccc2nc(/C(C#N)=C\c3ccc(N4CCOCC4)cc3)[nH]c2c1 | -25.6%
22 | CCOc1ccc(/C(O)=C2/C(=O)C(=O)N(CCN(CC)CC)C2c2ccc(F)cc2)cc1C (centres undefined) | -0.51%
23 | O=C(Cc1c(F)cccc1Cl)Nc1cc(C(=O)Nc2cccc(C(F)(F)F)c2)ccc1N1CC2CC(C1)c1cccc(=O)n1C2 (centres undefined) | 2.29%
24 | COc1ccc(S(=O)(=O)N2CCCc3ccccc32)cc1Cl | 36.9% (active)

Row | Structure (SMILES) | inhibition
25 | COc1ccccc1Nc1ncnc2c1cnn2-c1ccc(C)cc1 | -73%
26 | O=C(Nc1ccc(N2CCOCC2)c(Cl)c1)c1ccc(-c2ccccc2[N+](=O)[O-])o1 | 11.7%
27 | Oc1ccccc1-c1nc2cnccn2c1NCc1ccccc1 | -6.9%
28 | COc1ccc(NC(=O)C2Cc3ccccc3CN2S(=O)(=O)c2ccc(C)cc2)cc1 (centres undefined) | 12.4%
29 | CCOc1ccc(-c2cc(C(=O)N/N=C\c3ccccc3O)[nH]n2)cc1OC | 1.39%
30 | c1cc(-c2nc3c(c(N4CCCCC4)n2)CNCC3)ccn1 | -3.63%
31 | CN(c1nc(N)ncc1[N+](=O)[O-])C1CCCCC1 | 33.8% (active)
32 | Cc1cc(C)c(OCCn2c(-c3ccc(Cl)cc3)nc3ccccc3c2=O)c(C)c1 | -10.6%
33 | CC(C)(C)C(=O)Nc1scc(-c2ccc(Br)cc2)c1C(=O)O | 38.7% (active)
34 | COc1ccccc1CN(Cc1cc2cccc(C)c2n2nnnc12)C(=O)C1CC1 | 6.49%
35 | COc1ccc(-c2c(C)nn3c(NCCO)c4c(nc23)CCCC4)cc1 | 0.55%
36 | COc1cccc(NC(=O)Cn2c(=O)c(C(F)(F)F)nc3ccccc32)c1 | 5.63%
37 | O=C1C(Nc2ccc(O)cc2)=C(n2nnc3ccccc32)C(=O)c2ccccc21 | 27.1%
38 | COc1cccc(-c2nnc(SCC(=O)Nc3ccccc3)n2-n2cccc2)c1 | 47.3% (active)
39 | Fc1ccc(Nc2ncnc3c2cnn3-c2ccccc2)cc1 | -36.2%
40 | Cc1nc2ccccc2n1CC(O)COc1ccc(N)cc1 (centres undefined) | 10.8%
41 | COc1cc(C(=O)Nc2ncc(Cc3ccccc3Cl)s2)cc(OC)c1OC | 57.5% (active)
42 | CCOc1ccccc1C(=O)NCc1ccc2c(c1)cc(C)n2C | 51.1% (active)
43 | COc1ccc(-c2cc(C(=O)Nc3ccccc3)c3ccccc3n2)cc1 | -2.31%
44 | O=C(Oc1cc(-c2ccc(Cl)cc2)c2oc(=O)sc2c1)c1ccccc1 | -3.66%
45 | O=C(Nc1ccc(N2CCOCC2)cc1)c1csc(Nc2ccc(-n3ccnc3)cc2)n1 | 17.6%
46 | N#Cc1ccccc1OCCCCn1cnc2ccccc21 | 35% (active)
47 | O=C1NC2(CCN(C(=O)c3cccc4cccnc34)CC2)Nc2ccc(Cl)cc21 | 77.2% (active)
48 | CC(C)CC(C(=O)N1CCOCCN(C(=O)C(CC(C)C)N2C(=O)c3ccccc3C2=O)CCOCC1)N1C(=O)c2ccccc2C1=O (centres undefined) | -2.73%

Row | Structure (SMILES) | inhibition
49 | CCCCCCCCCc1ccc(OCCOCCOCCOCCOCCOCCOCCOCCOCCO)cc1 | 34.7% (active)
50 | O=C(NCc1ccc(F)cc1)c1ccc2nc3[nH]c4ccccc4c3nc2c1 | 4.49%
51 | COc1ccc(C2CC(C(F)(F)F)n3ncc(C(=O)NCc4cccs4)c3N2)cc1OC (centres undefined) | -29.4%
52 | O=C1CCCN1CCCNc1nc(Nc2ccccc2)c2ncn(-c3ccsc3)c2n1 | 8.67%
53 | CN1CCc2nc(NC(=O)c3ccc(Cl)cc3Cl)sc2C1 | -69.8%
54 | COc1ccc(C2(C)SC(NC(C)=O)=NN2C(C)=O)cc1 (centres undefined) | 17.7%
55 | O=C(COC(=O)c1cc2ccccc2oc1=O)c1ccc(I)cc1 | 3.37%
56 | COC(=O)c1ccc(C)c(NC(=O)Nc2cccc(Cl)c2)c1 | 7.6%
57 | COC(=O)c1c(OCCN2CCCC2=O)cc(=O)n2c1CCN(CC(C)C)CC2 | -5.77%
58 | CCOC(=O)N1CCN(C(=O)c2ccc3c(=O)n(Cc4ccccc4Cl)c(=S)[nH]c3c2)CC1 | -2.49%
59 | Ic1ccc2ncnc(NCc3ccco3)c2c1 | 15.7%
60 | COc1cc(Nc2ccnc(Nc3ccc(N4CCOCC4)cc3)n2)cc(OC)c1OC | 72.7% (active)
61 | CCCCN(CCCC)C(=O)Nc1nc2ccccc2[nH]1 | 59.5% (active)
62 | CC1CCCN(C(=O)Cn2c(=O)oc3ccccc32)C1 (centres undefined) | 7.96%
63 | Nc1nc(NCc2cccnc2)nc2c1ncn2-c1ccsc1 | -5.56%
64 | CCN(CC)C1CCN(C(=O)c2cc(COc3ccc4ncccc4c3)on2)C1 (centres undefined) | 14.7%
65 | COC(=O)NNc1ncnc(N)c1[N+](=O)[O-] | 2.66%
66 | CCC(=O)N(CCO)Cc1cc2cc(CC)ccc2[nH]c1=O | 10.6%
67 | CC(=O)N1CCc2c(sc(NC(=O)CCSc3ccccc3)c2C(N)=O)C1 | 3.99%
68 | Cc1cc(OC2CCN(C(=O)c3ccc4[nH]ncc4c3)CC2)ncc1Cl | 6.71%
69 | CC(=O)Nc1ccc2nc(NC(=O)c3cc4cc([N+](=O)[O-])ccc4s3)sc2c1 | 16.6%
70 | O=C(C(Cc1ccccc1)NS(=O)(=O)c1cccs1)N1CCc2ccccc21 (centres undefined) | 7.02%
71 | Cc1nc2c(C(=O)NCc3ccc(F)cc3)cnn2c(C)c1Cc1cccc(Cl)c1 | 0.57%
72 | COc1ccccc1OCC(=O)Nc1ncc(Cc2cccc(C)c2)s1 | 3.43%

Row | Structure (SMILES) | inhibition
73 | Cc1ccc(C)c2nc(SCC(=O)N3CC(=O)Nc4ccccc43)c(C#N)cc12 | -2.34%
74 | CCN1C(=O)/C(=C/c2ccc(OCC(=O)O)cc2)SC1=S | -16.2%
75 | COc1ccc(OC)c(/C=N/NC(=O)COc2ccc(Br)cc2)c1 | -1.77%
76 | Fc1ccc(CSc2nc(NCc3ccccc3)c3ccccc3n2)cc1 | -9.53%
77 | CC(C)c1ccc(OCC(O)CN2CCN(c3ccccn3)CC2)cc1 (centres undefined) | -5.32%
78 | COc1ccc(C2CC(=O)C3=C(C2)Nc2ccccc2NC3c2cc3c(cc2[N+](=O)[O-])OCO3)cc1 (centres undefined) | -38.4%
79 | Cc1cc(C(=O)N(Cc2ccccn2)c2nc3ccccc3s2)on1 | 69.7% (active)
80 | Cc1cc(N2CCCC2)nc2ccc(NC(=S)NCC3CCCO3)cc12 (centres undefined) | -6.91%
81 | O=C(O)CCn1c(-c2ccccc2)csc1=Nc1ccccc1 | -48.6%
82 | Cc1ccc2nc3nc4c(C)cccc4c(N)c3cc2c1 | 43.1% (active)
83 | CC(C)n1c(Nc2cnccn2)nc2c(NCCc3ccc(O)cc3)ncnc21 | 14.1%
84 | COc1ccc(NC(=O)CCCc2nc(-c3ccc(OC)c(OC)c3)no2)cc1 | 1.43%
85 | COc1ccc(OC)c(C(=O)c2ccc(C(=O)NC3CC(C)(C)NC(C)(C)C3)cc2)c1 | 17.9%
86 | COC(=O)c1cc(OC)c(OC)cc1NC(=O)c1cc2ccccc2oc1=O | -9.56%
87 | COC(=O)c1ccc(NC(=O)c2ccc(C)o2)cc1 | -47%
88 | COc1cc(N2CCOCC2)ccc1Nc1cc(Nc2ccccc2-n2cccn2)c(C(F)(F)F)cn1 | -8.57%
89 | CN(c1ncnc2c1nc1n2CCCCC1)C1CCCCC1 | -48%
90 | CCn1nnc2c1CCN(CC(O)C(C)(C)C)C2 (centres undefined) | -9.09%
91 | CCOc1ccccc1NC(=O)c1ccc(F)c(S(=O)(=O)N2CCCC2)c1 | -2.89%
92 | Cc1ccc(C(=O)NCCNc2ccc([N+](=O)[O-])cc2)cc1 | 1.76%
93 | COc1ccccc1C1N=C(c2cccs2)CC(c2ccccc2O)N1 (centres undefined) | -31.6%
94 | CCOc1ccc(Cc2c(Cl)nc(SC)nc2N(CC)CC)cc1 | 2.33%
